Data on 14 compounds can be found in PubChem BioAssay.

Molecules are shown by their SMILES. The source made the active and inactive calls.

The target in one experiment is Albumin (Bos taurus) (UniProt P02769). The experiment in a line: compounds binding labelled BSA control protein – biochemical, small-molecule microarray, Alexa647 label, 635/667 nm fluorescence, artefact control for SMM control protein annotation, profiling panel (AID 1118).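 Further: score merges 667 nm emission intensity and signal-to-noise per printed compound spot.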 To be noted: BSA-A647 binding, fluorescence 635 nm, higher = more signal.
Sequence of Albumin (Bos taurus) (P02769 whole entry, looked up): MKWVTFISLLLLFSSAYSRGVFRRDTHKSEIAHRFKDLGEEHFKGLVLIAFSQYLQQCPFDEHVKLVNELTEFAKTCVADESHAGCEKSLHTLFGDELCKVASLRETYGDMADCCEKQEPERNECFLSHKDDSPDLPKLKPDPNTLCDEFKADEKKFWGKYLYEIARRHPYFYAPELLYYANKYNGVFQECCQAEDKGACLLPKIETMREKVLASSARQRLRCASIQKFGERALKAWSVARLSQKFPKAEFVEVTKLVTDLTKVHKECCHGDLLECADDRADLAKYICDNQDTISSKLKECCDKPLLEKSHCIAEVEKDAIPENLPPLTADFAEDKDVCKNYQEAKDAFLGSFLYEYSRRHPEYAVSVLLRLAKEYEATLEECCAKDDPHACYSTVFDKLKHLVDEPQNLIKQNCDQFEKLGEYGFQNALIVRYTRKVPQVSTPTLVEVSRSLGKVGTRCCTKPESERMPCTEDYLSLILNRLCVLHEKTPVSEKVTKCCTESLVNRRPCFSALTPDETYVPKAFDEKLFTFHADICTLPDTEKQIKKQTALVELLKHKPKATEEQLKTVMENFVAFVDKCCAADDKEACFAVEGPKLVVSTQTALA
Experiment [1] is described as follows: probe aXIP binding to arrayed compounds – biochemical, NeuroSMM set, 635/667 nm fluorescence, primary screen (AID 1119).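 Further: probe is the protein aXip251-270 applied at 1 µg/mL to compound-printed slides; binding of probe to printed compounds measured as 667 nm fluorescence plus signal to noise.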 To be noted: small-molecule microarray, higher = more signal, called active from +8 up or from −8 down.
Experiment [2] can be described thus: probe aNOTCH3 binding on compound microarray – biochemical, small-molecule microarray, 635/667 nm fluorescence, primary screen (AID 1120).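 Further: probe is a biotin-tagged antibody raised against NOTCH3 rather than NOTCH3 protein; score merges spot fluorescence near 667 nm with spot signal to noise.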 To be noted: higher = more signal.
The nature of experiment [3]: probe aNOTCH2 binding on compound microarray – biochemical, small-molecule microarray, 635/667 nm fluorescence, primary screen (AID 1121).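 Further: score merges feature fluorescence read at 667 nm with its signal to noise.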 To be noted: higher = more signal.
Experiment [4] has as its target Carbonic anhydrase 2 (Homo sapiens) (UniProt P00918). The experiment in a line: compounds binding carbonic anhydrase 2 – biochemical, small-molecule microarray, Alexa647-labelled CAII, profiling panel (AID 1122). To be noted: CAII-A647 binding fluorescence, higher = more signal.
Experiment [5] can be described thus: COS7 lysate on small-molecule microarray, probe aHis, 635 nm (AID 1123).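 Further: z-score combines 667nm fluorescence intensity with signal-to-noise per printed compound spot.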 Particulars: COS7 cell lysate, fluorescence, higher = more signal.
The nature of experiment [6]: probe aLAP1 signal on lysate-treated microarray – cell lysate, small-molecule microarray, COS7 lysate, primary screen (AID 1124).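 Further: lysate comes from COS7 cells expressing LAP1 and is applied at 0.3 µg/mL; score merges spot fluorescence near 667 nm with signal-to-noise over triplicate slides.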 Particulars: probe aLAP1, fluorescence, higher = more signal.
A further experiment has as its system Sam68 (KHDRBS1). Put plainly: compounds binding KHDRBS1 protein – biochemical, small-molecule microarray, 635 nm fluorescence, primary screen (AID 1125).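 Further: score merges 667 nm channel intensity with signal to noise over triplicate slides.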 Particulars: higher = more signal.
For experiment [7], the system named is Chordin-like protein 2 (CHRDL2). Put plainly: compounds binding chordin-like 2 – biochemical, small-molecule microarray, 635 nm fluorescence, primary screen (AID 1126).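 Further: printed compound slides probed with Chrdl2 protein at 4 µg/mL for 1 h at 4 C; score merges 667 nm emission intensity with signal to noise over three replicate slides.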 Particulars: fluorescence 635 nm, higher = more signal.
For experiment [8], the target named is Concanavalin-A (Canavalia ensiformis) (UniProt P02866). The experiment in a line: compounds binding concanavalin A lectin – biochemical, small-molecule microarray, Alexa647 label, 635 nm, artefact control for SMM control protein annotation, primary screen (AID 1127).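 Further: z combines 667 nm emission intensity with signal-to-noise across three replicate slides.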 To be noted: ConA-A647 binding fluorescence, higher = more signal.
Sequence of Concanavalin-A (Canavalia ensiformis) (P02866 whole entry, looked up): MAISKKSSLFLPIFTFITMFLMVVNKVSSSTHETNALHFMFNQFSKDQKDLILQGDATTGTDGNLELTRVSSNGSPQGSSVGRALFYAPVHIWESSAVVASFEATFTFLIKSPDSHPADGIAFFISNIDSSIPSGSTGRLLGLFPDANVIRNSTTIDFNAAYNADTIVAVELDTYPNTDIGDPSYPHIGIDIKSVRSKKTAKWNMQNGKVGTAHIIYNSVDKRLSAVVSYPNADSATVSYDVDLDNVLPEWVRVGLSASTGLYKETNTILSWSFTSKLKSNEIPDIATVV

As for `CCCN1C(=O)[C@@]2(Cc3ccccc31)N=C(c1ccc(OCCCO)cc1)O[C@H]2c1ccccc1`, the composite z-score in the experiment with Albumin (Bos taurus) was -0.324; in experiment [2], 0.0916; in experiment [3], 0.0118; in [4], 0.523; in experiment [5], 1.88; in experiment [6] it was 0.587. The composite z-score in the experiment with Sam68 (KHDRBS1) was 1.31; in experiment [7], 0.201; in experiment [8], 1.13. For the same compound, the composite Z-score in experiment [1] was 0.953 (inactive).

`Cc1ccc(F)cc1S(=O)(=O)N[C@@H]1CCN(Cc2ccc(Br)cc2)C1`: the composite z-score in the experiment with Albumin (Bos taurus) was 0.694; in [2], 0.122; in experiment [3], -0.0424; in experiment [4], 0.276; in experiment [5], -0.593; in experiment [6], -0.386. The composite z-score in the experiment on Sam68 (KHDRBS1) is -0.811; in [7] it was 0.743; in [8], -0.862. The composite Z-score in experiment [1] was -0.388 (inactive).

As for `Cc1ccc(S[C@]2(C(=O)NCC(F)(F)F)CC(=O)N(Cc3cc(C(F)(F)F)cc(C(F)(F)F)c3)[C@@H]2c2ccc(CO)cc2)cc1`, the composite z-score was -0.658 in the experiment with Albumin (Bos taurus); -0.229 in [2]; -0.164 in [3]; 0.802 in experiment [4]; -0.551 in experiment [5]; -0.238 in experiment [6]. Moreover, the results for the composite z-score (in the experiment on Sam68 (KHDRBS1); in experiment [7]; in [8]) were -0.36, -1.19 and -0.183, respectively. Further, in experiment [1], the composite Z-score is -0.0775 (inactive).

Turning to `C=CCC(OC(C)=O)[C@@H]1[C@@H](N(Cc2cccc3ccccc23)C(=O)Cc2ccc(OC)cc2)c2cc(OCCCO)ccc2N1C(=O)c1ccc(-c2ccccc2)cc1` (stereo not given in full), the composite z-score in the experiment with Albumin (Bos taurus) was 0.249; in [2], -0.0647; in [3] it was -0.0895; in experiment [4] it was -0.0283; in [5] it was 0.917; in [6] it was 0.181. Besides, the figures for the composite z-score (in the experiment with Sam68 (KHDRBS1); in experiment [7]; in experiment [8]) were -0.189, 0.0133 and -0.285, respectively. For the same compound, the composite Z-score in experiment [1] is -0.166 (inactive).

For `CC(C)=C1C(=O)C(c2ccccc2)=C2CN3C(=O)N(CCc4ccccc4)C(=O)[C@]3(Cc3ccc(C(F)(F)F)cc3)[C@H]21`, the composite z-score with Albumin (Bos taurus) was 0.682; in experiment [2], 0.34; in [3], 0.134; in experiment [4] it was 0.368; in experiment [5] it was 1.95; in experiment [6], 0.224. Also, the composite z-score is -0.439 in the experiment on Sam68 (KHDRBS1), -2.09 in experiment [7] and -0.47 in [8]. In experiment [1], the composite Z-score is -0.355 (inactive).

`O=C(c1ccccc1)N1C(=O)[C@]2(Cc3ccccc31)N=C(c1ccc(OCCCO)cc1)O[C@@H]2c1ccccc1`: the composite z-score with Albumin (Bos taurus) is 0.462; in [2], 0.0691; in [3] it was -0.0928; in experiment [4], 0.204; in [5], 2.7; in [6], 0.356. Further, the composite z-score in the experiment with Sam68 (KHDRBS1) is 1.29; in experiment [7] it was 0.371; in experiment [8], 1.13. Also, the composite Z-score in experiment [1] is -0.129 (inactive).

Take `CC(C)C(CO)N1C(=O)[C@@H]2[C@H]3C(=O)OCC=C[C@H]3OC23C=CCN(c2ccc(Cl)cc2)C(=O)[C@@H]13` (stereo not given in full): the composite z-score with Albumin (Bos taurus) is -1.26; in experiment [2], -0.171; in experiment [3], -0.117; in [4], 0.839; in experiment [5], -0.372; in experiment [6], -0.364. Also, the composite z-score in the experiment with Sam68 (KHDRBS1) was 0.0729; in [7] it was -0.847; in experiment [8], -0.842. Also, the composite Z-score in experiment [1] is -0.268 (inactive).

On to `CCOC(=O)C1=C[C@@H](c2ccccc2)N(S(=O)(=O)c2ccc(C)cc2)[C@H]1c1ccc(OC)cc1`, for which the composite z-score with Albumin (Bos taurus) amounted to 0.72; in experiment [2], 0.815; in experiment [3], 0.493; in experiment [4], 0.614; in [5] it was 1.71; in experiment [6] it was 0.755. Moreover, the composite z-score is 1.32 in the experiment on Sam68 (KHDRBS1), -0.224 in experiment [7] and 1.1 in experiment [8]. Moreover, in experiment [1], the composite Z-score was -0.0164 (inactive).

Consider `CCOc1cc(C(O)C2C=CC3C(=O)NC(=O)C3N2Nc2ccc(Cl)cc2Cl)ccc1O` (stereo not given), for which the composite z-score in the experiment with Albumin (Bos taurus) was -0.671; in [2] it was -0.152; in [3], -0.0601; in experiment [4], 0.797; in [5], 1.23; in experiment [6], -0.587. Moreover, the figures for the composite z-score (in the experiment with Sam68 (KHDRBS1); in experiment [7]; in experiment [8]) were -1.94, -0.157 and -0.915, respectively. Also, in experiment [1], the composite Z-score was 0.568 (inactive).

With `O=C1N(Cc2ccccc2)c2ccccc2C[C@]12N=C(c1ccc(OCCCO)cc1)O[C@@H]2c1ccccc1`, the composite z-score was 0.185 with Albumin (Bos taurus); 0.0203 in [2]; -0.161 in experiment [3]; 0.529 in experiment [4]; 1.86 in experiment [5]; 0.274 in experiment [6]. Moreover, the composite z-score worked out at 0.48 in the experiment on Sam68 (KHDRBS1), 0.441 in [7] and 1.02 in experiment [8]. The composite Z-score in experiment [1] is 0.109 (inactive).

As to `C=C(COC)C(=O)CC[C@@H](OC(C)=O)c1cccc(OCCO)c1`, the composite z-score with Albumin (Bos taurus) is -0.693; in experiment [2], -0.0647; in experiment [3], -0.125; in experiment [4], 0.59; in [5], -0.591; in experiment [6], -0.621. Also, the composite z-score was -0.873 in the experiment with Sam68 (KHDRBS1), -0.109 in experiment [7] and -0.797 in experiment [8]. In addition, the composite Z-score in experiment [1] was -0.0662 (inactive).

For the compound `NC(=O)NCC#Cc1ccc2c(c1)[C@]1(C(=O)N2)[C@H](c2ccccc2OCCO)N2[C@H](c3ccccc3)[C@H](c3ccccc3)OC(=O)[C@H]2[C@@H]1C(=O)O`, the composite z-score is 0.276 in the experiment with Albumin (Bos taurus); -0.245 in [2]; -0.0772 in experiment [3]; 0.496 in experiment [4]; 0.259 in [5]; 0.931 in [6]. For the same compound, the composite z-score is 0.293 in the experiment with Sam68 (KHDRBS1), -0.128 in experiment [7] and 0.96 in [8]. Further, the composite Z-score in [1] is 0.155 (inactive).

Regarding `CCCCC(O)C1C=CC2C(=O)N(C)C(=O)C2N1N(c1ccccc1)c1ccccc1` (stereo not given), the composite z-score came out at 0.878 with Albumin (Bos taurus); 0.183 in [2]; 0.0203 in experiment [3]; 0.797 in [4]; 2.73 in [5]; 0.923 in [6]. Also, the results for the composite z-score (in the experiment on Sam68 (KHDRBS1); in experiment [7]; in experiment [8]) were 1.32, -0.711 and 1.1, respectively. In addition, the composite Z-score in experiment [1] is 0.418 (inactive).

Turning to `C=C[C@H]1C(C(=O)OCC)=CC[C@@H](c2ccccc2)N1S(=O)(=O)c1ccc(C)cc1`, the composite z-score with Albumin (Bos taurus) is 0.644; in experiment [2] it was 0.382; in [3], -0.0345; in experiment [4] it was 0.627; in experiment [5], 1.67; in [6], 0.516. The composite z-score is 1.1 in the experiment with Sam68 (KHDRBS1), 0.218 in experiment [7] and 0.789 in experiment [8]. The composite Z-score in experiment [1] was -0.176 (inactive).
